# Unmarked numbers belong to inactive results. Activity calls are given as the source filed them. Calls come from the whole dose curve; as a rule, active = well fitted curve in the direction sought with a large enough effect in the repeat runs; inconclusive = weak or mixed curves; inactive = flat fitted curve, though single readings scatter.
# Assay: qHTS assay to test for compound auto fluorescence at 535 nm (green) in HepG2 cell free culture (AID 720686)
# Settings: Cell-free medium, green autofluorescence 485/535 nm; series mostly up to 91.3 µM; fluorescence, % of fluorescein control: at the top concentration
# Source text: U.S. Tox21 Program National Center for Advancing Translational Sciences [NCATS] NIH Chemical Genomics Center [NCGC] U.S. Environmental Protection Agency [EPA] National Institutes of Environmental Health Sciences [NIEHS] National Toxicology Program [NTP] U.S. Food and Drug Administration [FDA] Tox21 Assay Overview: Compound auto fluorescence often interferes with screening of the compound library against various biological targets and signaling pathways. Some of these compounds may have fluorophoric properties. Such properties may interfere with the assay outputs resulting in false positives and/or negatives. To decrease such complications and ensure the compound activities are relevant in terms of biological response, the Tox21 10K compound library was screened for auto fluorescence. From the fluorophores used as reporter signals in our screening assays, the auto fluorescence equivalencies of compounds against three fluorophores have been evaluated: Triamterene, Fluorescein and Rose Bengal sodium for blue, green and red fluorescence, respectively. The fluorescence intensities were measured using Excitation/Emission wavelengths at 405/460nm, 485/535nm and 540/590nm for blue, green and red labels, respectively. This assay includes the green fluorescence data.
# Tox21 Assay Protocol Summary: 5 uL of culture medium (MEM containing 10% FBS) per well was dispensed into black wall/clear bottom 1536-well plates using a Multidrop Combi Dispenser (ThermoFisher Scientific, Waltham, MA). After 23 nL compound or DMSO vehicle was transferred into assay plate by a pintool work station (Kalypsys, San Diego, CA), fluorescence intensities in the assay plates were measured by an Envision (PerkinElmer, Shelton, CT) plate reader using three labels for measuring blue, green and red fluorescence at […] 460, 535 and 590nm respectively.
# % is set by controls: 0 for no effect and ±100 for the full control effect.
SMILES,"fluorescence, % of fluorescein control",outcome
CNC(=O)Oc1cccc(C(C)C)c1,0.0386%,–
CCOP(=S)(OCC)Oc1cc(-c2ccccc2)on1,-0.0369%,–
CN1CCN(C(=O)O[C@H]2c3nccnc3C(=O)N2c2ccc(Cl)cn2)CC1,0.0694% [at 46 µM],–
O=C1c2ccccc2C(=O)c2ccccc21,0.146% [at 46 µM],–
CC1CCC(=O)O1 (stereo not given),0.0262%,–
O=C(Oc1ccc(Br)cc1)N1CCN2CCC1CC2,-0.005%,–
Cc1ncsc1CCCl,0.0928% [at 46 µM],–
CC1=NNC(=O)N(/N=C/c2cccnc2)C1,-0.0058%,–
COP(N)(=S)Oc1ccccc1C(=O)OC(C)C (stereo not given),-0.0023%,–
CCN(CC)C(C)C(=O)c1ccccc1 (stereo not given),-0.0354% [at 46 µM],–
O=C(CCCN1CCC(n2c(=O)[nH]c3ccccc32)CC1)c1ccc(F)cc1,0.027% [at 18.6 µM],–
ClC(Cl)Br,0.0308%,–
O=C1OC(=O)C2C1C1(Cl)C(Cl)=C(Cl)C2(Cl)C1(Cl)Cl (stereo not given),-0.071% [at 95.7 µM],–
N#CCBr,0.0971% [at 95.7 µM],–
CC(C)(C)NCC(O)c1cc(Cl)c(N)c(Cl)c1 (stereo not given),-0.0213% [at 46 µM],–
[O]=[Cd],–,inactive
CCN(Cc1ccc(Cl)nc1)/C(=C/[N+](=O)[O-])NC,0.0386% [at 46 µM],–
CCCCCCBr,0.002% [at 95.7 µM],–
COc1ccc(C(=O)N2CCCC2=O)cc1,-0.0613% [at 46 µM],–
O=C(CCN1CC1)OCC(CO)(COC(=O)CCN1CC1)COC(=O)CCN1CC1,-0.0089%,–

SMILES,"fluorescence, % of fluorescein control",outcome
CNC(=O)O/N=C(\C)SC,0.0147%,–
CC(COc1ccc(Oc2ccccc2)cc1)Oc1ccccn1 (stereo not given),0.0699%,–
ClCCOCOCCCl,-0.127% [at 95.7 µM],–
CCC#N,-0.0122% [at 95.7 µM],–
CCCSP(=O)(OCC)Oc1ccc(Br)cc1Cl (stereo not given),0.0108% [at 46 µM],–
CC(=O)Nc1cc([As](=O)(O)O)ccc1O,-0.233% [at 46 µM],–
CCC(C)(C)c1cc(-n2nc3ccccc3n2)c(O)c(C(C)(C)CC)c1,0.0024% [at 95.7 µM],–
C#CCN1C(=O)COc2cc(F)c(N3C(=O)C4=C(CCCC4)C3=O)cc21,0.0115%,–
NC(=S)C(N)=S,0.0273%,–
CCOP(=S)(OCC)SCSP(=S)(OCC)OCC,-0.0564%,–
C[C@]12CC[C@H]3[C@@H](CC=C4C[C@@H](O)CC[C@@]43C)[C@@H]1CC[C@@H]2O,-0.0354% [at 46 µM],–
O=C(Cc1ccccc1)OCc1ccccc1,0.111%,–
Nc1c(Br)cc([N+](=O)[O-])cc1[N+](=O)[O-],-0.104% [at 95.7 µM],–
CC(C)(C)C(=O)C(Oc1ccc(Cl)cc1)n1cncn1 (stereo not given),0.0168%,–
CCN(CC)CCOC(=O)C(C)(c1ccccc1)c1ccccc1,0.0458% [at 46 µM],–
C=C(C)[C@@H]1CC=C(C=O)CC1,0.126%,–
CN(N=O)C(N)=O,0.015%,–
CCOc1nc(C(Cl)(Cl)Cl)ns1,0.0078%,–
Nc1cc2c3c(c1)C(c1ccccc1)=N[C@@H](NC(=O)c1cccnc1)C(=O)N3CC2,-0.0427%,–
Nc1n[nH]c(N)n1,-0.0855% [at 95.7 µM],–

# From PubChem BioAssay (Tox21)
